BAZ2B inh: blocks human BAZ2B. Q9UIF8. AlphaScreen BAZ2B-H3K14Ac peptide displacement. Potency, µM (top dose mostly 114 µM), for inactives: top-dose activity change, negative = inhibition, usual class: inhibitors. 360,000 compounds, 4.4% hits. AID 504333; also: % is scaled to controls: 0 for no effect and ±100 for the full control effect; nearly all actives have a fitted effect of over 60% in size
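BAZ2B 50 nM plus b-H3(5-23)K14Ac 50 nM, PBS pH 7.4/0.01% Tween-20, 30 min RT; compound added (max 110 uM), 30 min RT; streptavidin donor/Ni-chelate acceptor beads 10 ug/mL final, 20 min dark; AlphaScreen read.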
GLS inh: inhibitors of human glutaminase (GLS). AID 624170. 410,000 compounds, 0.21% hits. GLS enzymatic activity, qHTS titration. Potency, µM (titrated, usually from 45.5 µM), for the others: at the highest dose activity change, negative = inhibition, usual class: inhibitors; also: % is scaled to controls: 0 for no effect and ±100 for the full control effect
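Human kidney-isoform GLS in 45 mM KH2PO4 pH 8.2, 0.02% Tween-20, with compound, started with 1mM L-Glutamine (added stock). Glutamate oxidase/HRP/Amplex red coupled fluorescence read at start and after 30 min at RT.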
HP1b chromo inh: HP1-beta chromodomain-methylated histone interaction inhibition; Potency, µM (top dose mostly 114 µM), for the others: at the top dose activity change, negative = inhibition, hits mostly inhibitors; P83916; AlphaScreen HP1-beta / biotin-H3K9me3 peptide binding; 390,000 compounds, 0.56% hits; also: nearly all actives have a fitted effect of over 70% in size
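HP1-beta protein (50 nM final) preincubated 30 min at room temperature with biotinylated H3(1-18)K9me3 peptide (50 nM) in PBS pH 7.4, 0.01% Tween-20, then compound added for 30 min. AlphaScreen streptavidin donor/nickel chelate acceptor beads (10 ug/mL final), 30 min dark, luminescence read.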
G9a block: blocks human histone lysine methyltransferase G9a | Q96KQ7 | G9a H3K9 monomethylation, AlphaScreen, 2 h | Potency, µM (titrated, usually from 102 µM), inactives show at the highest dose activity, negative = inhibition, most hits filed as inhibitors | 350,000 compounds, 8.8% hits; also: % is scaled to controls: 0 for no effect and ±100 for the full control effect; nearly all actives have a fitted effect of over 75% in size
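Chemiluminescent proximity detection of H3K9 monomethylation, read after 10 min bead incubation in the dark. Reaction: 20 nM G9a, 500 nM biotin-H3K9 peptide, 20 uM SAM cofactor, 2 h, room temperature, following 15 min enzyme-compound preincubation.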
JMJD2A Tudor inh: JMJD2A Tudor domain (human) inhibition. AlphaScreen JMJD2A-Tudor / H3K4me3 peptide binding. Potency, µM (doses to about 114 µM), inactives show at the highest dose activity change, negative = inhibition, actives largely listed as inhibitors. O75164. 390,000 compounds, 4.4% hits. AID 504339; also: % is scaled to controls: 0 for no effect and ±100 for the full control effect; nearly all actives have a fitted effect of over 50% in size
Target sequence (O75164 whole entry, looked up, the tested form may be a part): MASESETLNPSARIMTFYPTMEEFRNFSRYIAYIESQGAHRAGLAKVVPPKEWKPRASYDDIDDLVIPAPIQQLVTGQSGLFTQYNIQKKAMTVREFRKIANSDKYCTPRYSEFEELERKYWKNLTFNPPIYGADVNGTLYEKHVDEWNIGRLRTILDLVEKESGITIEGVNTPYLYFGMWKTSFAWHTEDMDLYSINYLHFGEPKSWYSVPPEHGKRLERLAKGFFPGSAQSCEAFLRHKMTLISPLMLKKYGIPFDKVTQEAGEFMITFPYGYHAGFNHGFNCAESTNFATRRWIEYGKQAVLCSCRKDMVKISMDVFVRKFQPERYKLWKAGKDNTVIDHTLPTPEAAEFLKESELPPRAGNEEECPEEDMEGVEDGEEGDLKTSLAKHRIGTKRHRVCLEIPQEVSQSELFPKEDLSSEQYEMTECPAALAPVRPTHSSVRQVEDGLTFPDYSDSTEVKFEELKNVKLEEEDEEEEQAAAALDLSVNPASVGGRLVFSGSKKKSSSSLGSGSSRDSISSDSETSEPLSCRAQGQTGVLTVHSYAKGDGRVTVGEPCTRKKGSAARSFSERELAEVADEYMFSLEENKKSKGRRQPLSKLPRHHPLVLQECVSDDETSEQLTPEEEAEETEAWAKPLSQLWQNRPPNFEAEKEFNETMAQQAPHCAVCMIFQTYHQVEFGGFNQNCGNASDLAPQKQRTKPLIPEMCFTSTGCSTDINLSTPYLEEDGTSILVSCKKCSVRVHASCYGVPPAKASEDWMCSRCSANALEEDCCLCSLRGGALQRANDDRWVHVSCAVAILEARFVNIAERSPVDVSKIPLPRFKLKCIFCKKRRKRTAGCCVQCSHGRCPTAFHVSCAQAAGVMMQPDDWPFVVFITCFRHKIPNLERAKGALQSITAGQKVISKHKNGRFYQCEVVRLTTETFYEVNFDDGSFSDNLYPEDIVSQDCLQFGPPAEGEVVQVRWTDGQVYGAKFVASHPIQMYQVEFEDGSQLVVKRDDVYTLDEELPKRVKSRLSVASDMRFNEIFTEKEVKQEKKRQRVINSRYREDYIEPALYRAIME
* hit, by the source's call; ? = inconclusive; nt = no result shown; ! = not active in a repeat; [ ] = remark or other dose. This is a sample that favours compounds with a hit; in the whole collection about 10% have one here. Calls follow the shape of the dose curve; as a rule, active = well fitted curve in the direction sought with a large enough effect; inconclusive = small, poorly fitted or top-dose-only effect, or another doubt; inactive = no such curve, though single readings can be large; an effect the other way counts as inactive or inconclusive. Potency is read from the fitted curve at half-maximal effect.

SMILES	BAZ2B inh	GLS inh	HP1b chromo inh	G9a block	JMJD2A Tudor inh
Cc1cc(C)c(C(=O)CSc2nnc(C)s2)c(C)c1	16%	15%	42%	40%	7%
Cc1cc(-c2ccccc2)c(C#N)c(=S)[nH]1	-9%	-6%	79µM*	1.3µM*	6.3µM*
COC(=O)c1nc(NC(=O)c2cc(OC)c(OC)c(OC)c2)n[nH]1	?	-8%	49%	11µM*	-6%
CCn1c(CCNC(=O)c2ccc(Cl)cc2)nnc1SCC(=O)NC1CCCC1	-7%	-14%	30%	35%[12.7 µM]	-6%
CC(C1CC1)N(Cc1ccccc1)C(=S)Nc1cccc(C(F)(F)F)c1 (stereo unspecified)	4%	56%	83%	27%[59 µM]	27%
COc1ccc(C2Nc3ccccc3C(=O)N2Cc2cccnc2)cc1COc1ccc(NC(C)=O)cc1 (stereo unspecified)	nt	nt	nt	nt	56µM*
COc1ccc(Cc2c(C3CCCCC3)nc3ccc(Br)cn23)c(C)c1	nt	5%	nt	nt	nt
Cn1nc(OCc2ccccc2)ccc1=O	4%	-11%	18%	16%	-1%
CCn1c(CCNC(=O)c2ccc(Cl)cc2)n[nH]c1=S	5%	4%	21%	?	10µM*
O=C(c1ccco1)N1CCn2cccc2C1c1ccccc1 (stereo unspecified)	35µM*	-10%	71µM*	?	50µM*
O=c1[nH]c(/C(Cl)=C/c2cccc(F)c2)nc2cc(C(F)(F)F)ccc12	-11%	1%	21%	8%	-8%
O=C(c1ccccn1)N(Cc1ccco1)C1(C(=O)NC2CCCC2)CCCCC1	8%	1%	41%	31%[59 µM]	-20%[57.1 µM]
COc1cc(NC(=S)NCCc2ccccc2)c(OC)cc1NC(=O)CC(C)C	?	14%	20%	-5%	-11%
CCCCN(CC)CCCNC(=S)Nc1ccc2nc3n(c(=O)c2c1)CCCCC3	3%	-13%	13%	45µM*	-14%
COc1ccc(Cl)cc1NC(=O)COc1cccc2c(=O)n(C)ccc12	-15%	-2%	0%	?	-15%
Cc1ccc(C)c(NC(=S)Nc2cccc3cnccc23)c1	-36%	2%	-2%	22µM*	-16%
CC1CCCN(S(=O)(=O)c2ccc(NC(=O)CN3C(=O)NC(C)(c4ccccc4)C3=O)cc2)C1 (stereo unspecified)	-9%	17%	-5%	56µM*	-30%
COc1cccc2sc3ccc(C#CC4(N)CCCCC4)cc3c(=O)c12	-13%	-12%	36%	nt	-29%
Cc1cccc(Oc2ccccc2NC(=O)c2cnccn2)c1	-3%	-1%	24%	26%[59 µM]	-23%
CC(=O)c1ccc(NC(=O)C(C)OC(=O)c2ccc3c(c2)nc(C)n3-c2ccccc2)cc1 (stereo unspecified)	-7%	8%	4%	-15%[59 µM]	-29%
CC(C)(C)C1CCC2(CC1)NC(CO)(CO)CO2 (stereo unspecified)	-22%	-8%	55%	22%[59 µM]	3%
CCCCCC(=O)NC(NC(=S)NC1CCS(=O)(=O)C1)C(Cl)(Cl)Cl (stereo unspecified)	19%	-6%	17%	25µM*	-6%
O=C(NC(=S)Nn1cnc2c(cnn2-c2ccccc2)c1=O)c1ccc(Cl)cc1	10%	0%	1%	45µM*	-31%
Fc1cccc(Cc2c(-c3ccco3)nc3ccc(Br)cn23)c1	nt	16µM*	nt	nt	nt
Cc1oc(-c2cccc3ccccc23)nc1CN1CCN(c2ncnc3ccccc23)CC1	?	3%	?	45µM*	?
SMILES	BAZ2B inh	GLS inh	HP1b chromo inh	G9a block	JMJD2A Tudor inh
Cc1cccc(C)c1NC(=O)c1sccc1SCC#N	-3%	-1%	20%	11µM*	-13%
Cc1ccn2c(NCc3ccccc3)c(-c3cccs3)nc2c1	?	9%	-2%	-47%	?
COc1cccc(/C=N/NC(=O)C(=O)NCc2ccco2)c1O	3%	7%	27%	2%	?
O=C1C=CC(=O)N1c1ccc2ccccc2c1	nt	12%	?	nt	18µM*
CCCCC(=O)NCCc1c(Cc2ccccc2)[nH]c2ccccc12	nt	nt	nt	13µM*	nt
COCCCNCCCCOc1ccc(OCc2ccccc2)cc1	45µM*	-3%	?	nt	20µM*
COc1ccc(NCc2nnc(SCc3ccc(Cl)cc3)n2-c2ccccc2)cc1	22µM*	6%	?	?	45µM*
CN(C)c1ncc2nc(-c3cccs3)c(=O)n(CCc3ccccc3)c2n1	nt	nt	nt	18%[0.501 µM]	nt
Cc1ccc(-n2c(Cc3ccccc3)n[nH]c2=S)c(C)c1	-29%	-4%	3%	?	18µM*
CCC(CC)C(=O)Nc1nnc(S(=O)(=O)N2c3ccccc3CC2C)s1 (stereo unspecified)	25µM*!	3%	42%	-9%	50µM*!
CCN(CC)C(=O)Cn1ncc2c1-c1ccccc1OC2	9%	-1%	25%	?	-7%
Cc1cnn(C(=O)c2cc(-c3ccccn3)nc3ccc(Cl)cc23)c1	56µM*	-1%	13%	?	-15%
O=C1c2cccc3c(O)ccc(c23)C(=O)N1Cc1ccco1	-3%	5%	20%	40µM*	-17%
CC(C)=NNc1nc(-c2ccccc2)c(C)s1	nt	-5%	?	32µM*	-35%
Fc1cccc(CCN2CCNC[C@@H]2Cc2ccccc2)c1	nt	?	14%	nt	56µM*
O=C(NC1(O)C(=O)c2ccccc2C1=O)c1ccc(C(F)(F)F)cc1	-17%	-13%	23%	nt	5%
COc1ccc(-n2c(=S)[nH]c3cc(C(=O)NCc4cccnc4)ccc3c2=O)c(OC)c1	-34%	-4%	0%	?	-24%
Oc1ccccc1/C=N/Nc1cc(N2CCCC2)nc(N2CCCC2)n1	25µM*	-5%	?	?	28µM*
Cc1[nH]c2ccccc2c1C(=O)C(=O)NCc1nnnn1-c1ccc(F)c(F)c1	nt	1%	nt	nt	nt
COc1ccc(S(=O)(=O)Nc2ccc(F)c(Cl)c2)cc1OC	10%	-10%	38%	13%[59 µM]	-5%
CCN(CCCNC(=O)c1[nH]c(C)c(C(C)=O)c1C)c1ccccc1	50µM*	75%	-18%	14µM*	?
C[C@H](NC(=O)c1ccccc1)C(=O)Nc1nc(-c2ccccn2)cs1	14µM*	5%	36%	-3%	79µM*
OC(COCc1ccccc1)COCc1ccccc1	nt	-1%	24%	nt	8%
CC(C)CCNc1nc(N)c([N+](=O)[O-])c(NC2CCCCC2)n1	-10%	-7%	5%	6%	-23%
O=C(N/N=C/c1ccc([N+](=O)[O-])o1)c1ccc(NS(=O)(=O)c2cccs2)cc1	-11%	-4%	8%[57 µM]	nt	-25%

Screens deposited in PubChem BioAssay by National Center for Advancing Translational Sciences (NCATS).
